Drawing on the supplement of paper PMC10105736, this text covers MAPPIT interaction score for 15 molecules.

A number with no mark means an inactive call.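 How the source made its calls: active = MAPPIT score above the 99th percentile of random reference set scores in the same batch; inactive = at or below it.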

Experiment in all cases: MAPPIT interaction score (arbitrary units); higher = stronger binary interaction signal, active = hit call of the paper
The target of test [1] is Cdc5. The conditions noted are these: MAPPIT configuration: N-N; pair source set: DPIM.
Test [2] has as its target Cdc50. The conditions noted are these: MAPPIT configuration: N-N; pair source set: DPIM.
Test [3] has as its target Cdlc2. The conditions noted are these: MAPPIT configuration: N-N; pair source set: Finley_Y2H.
The target of test [4] is Cpr62Ba. Particulars: pair source set: RRS.
Test [5] has as its target Chd64. Particulars: MAPPIT configuration: N-N; pair source set: RRS.
The target in test [6] is Coprox. Particulars: MAPPIT configuration: N-N; pair source set: RRS.
For test [7], the target named is CycG. The conditions noted are these: MAPPIT configuration: N-N; pair source set: Finley_Y2H.
Test [8] has as its target c-cup. Particulars: MAPPIT configuration: N-N; pair source set: Finley_Y2H.
Test [9] addresses ix. Particulars: MAPPIT configuration: N-N; pair source set: Finley_Y2H.
The target of test [10] is Cp190. Particulars: MAPPIT configuration: N-N; pair source set: Lit-BM-16.
The target in test [11] is mod(mdg4). The conditions noted are these: pair source set: Lit-BM-16.
Test [12] concerns the target CkIIalpha-i3. The conditions noted are these: MAPPIT configuration: N-C; pair source set: screen_3.
Test [13] deals with Cda5. Particulars: MAPPIT configuration: N-N; pair source set: Lit-BS-16.
The target of test [14] is Cnb. The conditions noted are these: pair source set: Lit-BM-16.
In test [15] the target is Cpr47Eg. The conditions noted are these: MAPPIT configuration: N-N; pair source set: Lit-BM-16.
For test [16], the target named is RpS13. The conditions noted are these: pair source set: Lit-BM-16.
Test [17] concerns the target Sas-6. The conditions noted are these: pair source set: Lit-BM-16.
In test [18] the target is cnn. The conditions noted are these: pair source set: Lit-BM-16.
For test [19], the target named is Cpr56F. Particulars: MAPPIT configuration: N-N; pair source set: Finley_Y2H.
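Further: HEK293T cells with Epo stimulation, STAT-responsive firefly luciferase reporter, fold induction versus unstimulated cells divided by the larger fold induction of two negative controls lacking either bait or prey.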

B1: LTV1 (protein)
chain: MVKGKKPYIDRKKAVTFHLVHRSQHDPLVTDENAPQRVLLEAAARQQKPKDPEPPTDPAQRQEELKKFGIHFDDDYDYMQHLKKRENDVVWEFMENPNQARKQKVQDSEKPGPAPKLMLPSSVFASEFEESEGMLNKAAPQTLRLDWDPDVVAALDSDCENEELEDDFVIQAMAEGDSDDEEWDDEDGEEQSDMDFDSDDLNEDENEDELMDRLAPLMRERRFDDEEVKSRFTEYSMSSSVIRRNEQLSLLDDRFEKFYATYDDPELGDLALEDIEGNWHQKHPVVMQCFQEFKKKDKGIEYNKEWDRERIEKYRNVVEGEEDPTEELVEYEVDDPKQKKWDCESILSTYSNIYNHPKVIDEPRRSRRSSASTNPAPIQIDPKTGLPTNVLRGGVDGQLTAKALANLADESPAATGPKSLCAKSVLSTLSVLSIRPKDETHEEKKERKRLLKDYRNERRIEKKANTEAFKEEKKRQTHVKINQRTNQQGASIV
Turning to B1, the MAPPIT interaction score in test [1] is 1.03.

B2: CaBP1 (protein)
chain: MRQLASILLLAFVVGSVSAFYSPSDGVVELTPSNFDREVLKDDAIWVVEFYAPWCGHCQSLVPEYKKLAKALKGVVKVGSVNADADSTLSGQFGVRGFPTIKIFGANKKSPTDYNGQRTAKAIAEAALAEVKKKVQGVLGGGGGSSSGGSGSSSGDDVIELTEDNFDKLVLNSDDIWLVEFFAPWCGHCKNLAPEWAKAAKELKGKVKLGALDATAHQSKAAEYNVRGYPTIKFFPAGSKRASDAQEYDGGRTASDIVSWASDKHVANVPAPELIEIINESTFETACEGKPLCVVSVLPHILDCDAKCRNKFLDTLRTLGEKFKQKQWGWAWAEGGQQLALEESLEVGGFGYPAMAVVNFKKMKFSVLKGSFSKDGINEFLRDISYGRGHTAPVRGAKKPAIVSVDPWDGKDGQLPTEEDIDLSDIDLDKDEL
For the molecule B2, the MAPPIT interaction score in test [2] was 0.0074.

B3: Acp62F (protein)
chain: MTDMWSLKICACLGLLLLFKPIDSMGWQGPKVDCTANGTQTECPVACPETCEYSGNGPCVKMCGAPCVCKPGYVINERIPACVLRSDCPKDVVRKEDMLLGVSNFKCFSRNYNCS
For B3, the MAPPIT interaction score in test [3] was 2.6.

B4: Rad60 (protein)
chain: MSDDDCDIFSAARKRIPEIALPKNPYNLGNDSFSKEVDYDFIEDLPKKSTKTGKRKNPAATRKNPPKSQDDASPPKQAEHKAVEPEEDMRTERSLSPVSLLILEMEKKNGQQSDVEKHAKENDVGPVARRTRSSLNRSEMAPPPVSPTVEVPTQTKPKKRGQKKRTSLTTTTSNSASMEVSLPSIVGQNNEHISRRWTLAEVAARSKVVDSIDLVSAVAPRVEGFVNLDSEDEGEKEAPPVVEEENIFDNDNPTIEVALSWLGEIQIYKLRQHQKFKHLFKELASRNGIDENDITVDMYYNFVGPEDTPHSIGLKSFHTLTGHPTKSHNNNNVAAKIDYNPEALCRKPKKFQVKVQADKWKHPLVIPMKKTDNFKIIFIKCAEELNCDPRTIKLFFDGDLLDPNDTPNNQDMEGNEVIDLKIKA
As to B4, the MAPPIT interaction score in [4] (MAPPIT configuration: N-C) is -0.181; in test [4] (MAPPIT configuration: N-N), 1.45.

B5: GstS1 (protein)
chain: MADEAQAPPAEGAPPAEGEAPPPAEGAEGAVEGGEAAPPAEPAEPIKHSYTLFYFNVKALAEPLRYLFAYGNQEYEDVRVTRDEWPALKPTMPMGQMPVLEVDGKRVHQSISMARFLAKTVGLCGATPWEDLQIDIVVDTINDFRLKIAVVSYEPEDEIKEKKLVTLNAEVIPFYLEKLEQTVKDNDGHLALGKLTWADVYFAGITDYMNYMVKRDLLEPYPALRGVVDAVNALEPIKAWIEKRPVTEV
As for B5, the MAPPIT interaction score in test [5] was 0.058.

B6: Ilp6 (protein)
chain: MVLKVPTSKVLLVLATLFAVAAMISSWMPQVAASPLAPTEYEQRRMMCSTGLSDVIQKICVSGTVALGDVFPNSFGKRRKRDLQNVTDLCCKSGGCTYRELLQYCKG
B6: the MAPPIT interaction score in test [6] was -0.378.

B7: mldr (protein)
chain: MYNLRLLRNLLPIAGHAHPRWLASQHKRRPQPGSLPADRLDQLRSDLFERRHELSGAEWTEVRRSLVDGYKHINGHNVDAVILGVCSAPNQLSLAKSYVEFLRSRGSKPNAATLGRLLRVYNAAYHERPLSEAEQSEILQICRSLQAEHETLDASSCENVIHGLVATSGDDWQRGLPLLEMMKVTSTPSVAAYSALAEKAFSVATPEQELAWRLLEEMATARKPPKCEVYLALLNRLANETAQLPAQLSLLLQFLERHEILVSQRVAIRLQELSSQVPQLLHTRTTHLGGLGKCQSCQQHLQPVAISDEEFRQLSECFLERVLIRRDVFQRSTPEEVARFKKFVEKTAPYDCVIDGLNVAYSTGTKKTPQQLAKLVATVVRHFREQDKRVLVLGREHMRNWSKQAMHYVHCNASLFLTSNLSHDDPFLLYATLRSGQETDFFSRDLMRSHAFHLGTELKPIFRRWQQEHQFSLVTQTQTGQIIVKEPVRHRLCAHQVADTWHVPYCAQYTPHPTDSFEVPANWLCIQMKEQTIPATKTKTKTTR
With B7, the results for the MAPPIT interaction score in test [7], in test [8] and in [9] were -0.0303, -0.00733 and 0.483, respectively.

B8: su(Hw) (protein)
chain: MSASKEGKEKKGKLLGVENISPPKDKRPATRMKLLNDVGAGEDSEASTTTTTSRTPSNKQEKRGSVAGSRIKILNEEILGTPKTEKRGATKSTAPAASTVKILNEKKTPSATVTAVETTKIKTSPSKRKKMEHYVLQAVKSENTKADTTVTVVTEEDDTIDFILADDEEVVPGRIENNNGQEIVVTEDDEDLGEDGDEDGEDSSGKGNSSQTKIKEIVEHVCGKCYKTFRRVQSLKKHLEFCRYDSGYHLRKADMLKNLEKIEKDAVVMEKKDICFCCSESYDTFHLGHINCPDCPKSFKTQTSYERHIFITHSEFSDFPCSICNANLRSEALLALHEEQHKSRGKPYACKICGKDFTRSYHLKRHQKYSSCSSNETDTMSCKVCDRVFYRLDNLRSHLKQHLGTQVVKKPEYMCHTCKNCFYSLSTLNIHIRTHTGEKPFDCDLCDKKFSALVALKKHRRYHTGEKPYSCTVCNQAFAVKEVLNRHMKRHTGERPHKCDECGKSFIQATQLRTHSKTHIRPFPCEQCDEKFKTEKQLERHVKTHSRTKRPVFSCAECKRNFRTPALLKEHMDEGKHSPKQQRSSMRSAVKIMERTDCAICDKNFDSSDTLRRHIRTVHECDPDDIFGVEPHPSKRAKKDIESEEVVPVALNTSAGSLISSQTDGNGVVVREFLVDEGDGAAQTITLENETYTILPLDGAIEGEQLTDEAGVKPEAKKEEAQVSPVVKKEQRKSLAASLAAAIADNLEESCSEDDFSGEILTEEDIKLKENVGKLIDMLVDPPILKKYGWPNAPEETVLCKVIENCGHDLTKGGENYAELDYGSRMREYCKLLFTVVIHNDSIKSLLNNFPIDDVIEYVLGDEDQDEGGLDKDNESHSGDEEAVSVTGETKTNEIREKPEKKEVSAKSEKKEIVGKAVDKDNSEEVVRENKKKPVGEQEKA
Turning to B8, the MAPPIT interaction score in [10] is 0.105; in test [11] (MAPPIT configuration: N-C) it was 2.52; in [11] (MAPPIT configuration: N-N) it was 0.317.

B9: Timp (protein)
chain: MDLRKHLGLLTLLLVAVFAFYGRPADACSCMPSHPQTHFAQADYVVQLRVLRKSDTIEPGRTTYKVHIKRTYKATSEARRMLRDGRLSTPQDDAMCGINLDLGKVYIVAGRMPTLNICSYYKEYTRMTITERHGFSGGYAKATNCTVTPCFGERCFKGRNYADTCKWSPFGKCETNYSACMPHKVQTVNGVISRCRWRRTQLYRKCMSNP
Regarding B9, in test [12], the MAPPIT interaction score was 0.0292.

B10: Cp36 (protein)
chain: MQLGLWFGILAIAATPLVSANYGPAGGHGHGHGHGQYLSGPNAGLEEYVNVASGGNQQAANQIASQAEIQPTPEEARRLGRVQAQLQALNADPNYQKLKNSEDIAESLAETNLASNIRQGKIKVVSPQFVDQHLFRSLLVPSGHNNHQVIATQPLPPIIVHQPGAPPAHVNSGPPTVVRGNPVIYKIKPSVIYQQEVINKVPTPLSLNPVYVKVYKPGKKIEAPLAPVVAPVYSQPREYSQPQGYGSAGAASSAAGAASSADGNAYGNEAPLYNSPAPYGQPNY
Turning to B10, the MAPPIT interaction score in test [13] is 0.061.

B11: Aladin (protein)
chain: MAALSNLKQCPPFSTLPDLALRHNHIPELERYPQINLNSELLANPAGQRYYGGQSFVSVNEGVLKRIARSFFNGGFWKTLEEARSPETREQAPLIAQAGDLIAQFLGLATGLRILPHTQQLSAERIAQFVETRDWLNSDVRYLAWNQHFFCLAVAGVDDVVRIYTKSSSATTATVLKSPSQTQITCMAWRPLCASEIVIGCRQGLCFWEVDSTLHLGRTNAPSEIFKYPNNLPITSMQWNKDGTQLATASIGDRSIIIWQPDTGMMQPLKRLGPPGSLLKWSPDNDWLFAATVDRVFRVWNCHQQWTTERWVCGPGGYVQTACWSPCGRFLLFVSSAEPILYRLQFVQQSLLSSSADEKEILPIADLNACSIDANRTLVGGPAQQLAWDPHGNYLVVTFKATNCIAVFRTFIQKFDLQISAAYYLSGETAAEHPSFICFQPLYEDNDRSVLTIAWSSGRIQYYAFD
As for B11, the MAPPIT interaction score in test [7] was -0.0444.

B12: RpS13 (protein)
chain: MGRMHAPGKGISQSALPYRRTVPSWLKLNADDVKEQIKKLGKKGLTPSKIGIILRDSHGVAQVRFVNGNKILRIMKSVGLKPDIPEDLYHMIKKAVAIRKHLERNRKDKDGKFRLILVESRIHRLARYYKTKSVLPPNWKYESSTASALVA
Take B12: in test [14] (MAPPIT configuration: N-N), the MAPPIT interaction score is 0.219.

B13: Cpr47Eg (protein)
chain: MKFFIAFACLLAVALANEDANVLRAEQQVNVDGFAYAVELDNSVNVQQKGDLNGEEWVVKGSQSWTSPENVPVSIQYIADANGYQVVSANPPLPTPPPIPEAIQRSLEYIAAHPPSQ
With B13, the MAPPIT interaction score in test [14] (MAPPIT configuration: N-C) is 1.11; in test [14] (MAPPIT configuration: N-N) it was -0.0471.

B14: Cnb (protein)
chain: MGNETSLPMDMCSNFDADEIRRLGKRFRKLDLDNSGALSIDEFMSLPELQQNPLVQRVIDIFDADGNGEVDFKEFIQGVSQFSVRGDKLSKLRFAFRIYDMDNDGYISNGELFQVLKMMVGNNLKDTQLQQIVDKTICFADKDEDGKISFDEFCSVVGNTDIHKKMVVDV
In the case of B14, the MAPPIT interaction score is 0.368 in test [15]; 0.361 in test [16] (MAPPIT configuration: N-C); -0.0673 in test [16] (MAPPIT configuration: N-N); 0.335 in test [17] (MAPPIT configuration: N-C); -0.212 in [17] (MAPPIT configuration: N-N); -0.173 in test [18] (MAPPIT configuration: N-C). Besides, in [18] (MAPPIT configuration: N-N), the MAPPIT interaction score was 0.273.

B15: Uro (protein)
chain: MFATPLRQPAAANHQTPKNSAGMDEHGKPYQYEITDHGYGKDAVKVLHVSRNGPVHAIQEFEVGTHLKLYSKKDYYQGNNSDIVATDSQKNTVYLLAKKHGIESPEKFALLLARHFINKYSHVEEAHVHVEAYPWQRVCQEETRTNVNGKCENGVQGNCDFSSIDNRSLHNHAFIFTPTALHYCDVVIRRTDPKQTVITGIKGLRVLKTTQSSFVNFVNDEFRSLPDQYDRIFSTVVDCSWEYSDTENLDFLRAWQTVKNIIIRNFAGDPQVGVSSPSVQHTLYLSERQVLDVLPQVSVISMTMPNKHYFNFDTKPFQKIAPGDNNEVFIPVDKPHGTIYAQLARKNINSHL
B15: the MAPPIT interaction score in test [19] was -0.112.
